# The list is not random: actives were taken first. Their share in the collection is about 18%.
# HepG2 tox-1: qHTS for Inhibitors of TGF-b: Cytotox Counterscreen; Potency, µM (titrated, usually from 46.1 µM), inactives show top-dose activity change, negative = cytotoxicity, actives largely listed as cytotoxic; AID 588856, 2011; HepG2 CAGA-GFP viability, ATP luminescence, 18 h; actives 0.76% (n = 410,000); note: potency is the fitted concentration of half-maximal effect
#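 HepG2 CAGA-GFP cells (1000/well, DMEM with 1% FBS) received compound, then TGF-beta at 500 pg/mL final, and were incubated 18 hours at 37 degrees C. Viability was read by CellTiter-Glo luminescence. Media-only wells were set as complete cell-killing and DMSO as no toxicity.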
# IL1B secr inh: qHTS for Inhibitors of Inflammasome Signaling: IL-1-beta AlphaLISA Primary Screen | AID 743279, 2014 | actives 4.7% (n = 360,000) | activity change, % at 57.5 µM | THP-1 LPS/ATP IL-1B secretion, AlphaLISA, 16 h; active compounds read low; in the data active = activity change below about -50%; inconclusive = mostly about -30% to -49%; note: % is set by controls: 0 for no effect and ±100 for the full control effect
#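 THP-1 cells pretreated 1 hr with compounds (up to 57.5 uM final), then stimulated with LPS (250 ng/mL final) plus ATP (1.25 mM final); secreted IL-1B measured by AlphaLISA after 16 hr, decreased signal indicating inhibition.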
# TGFb inhibitor: qHTS for Inhibitors of TGF-b; HepG2 CAGA-GFP TGF-b/SMAD3 reporter, GFP fluorescence, 18 h; TGF-beta stimulated, 500 pg/mL final; actives 1.2% (n = 410,000); AID 588855, 2011; Potency, µM (highest dose often 46.1 µM), for inactives: at the highest dose activity, negative = inhibition, hits mostly inhibitors; note: potency is the fitted concentration of half-maximal effect; % is set by controls: 0 for no effect and ±100 for the full control effect; nearly all actives have a fitted effect of over 65% in size
#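 GFP signal (ex488/em500-530) from TGF-beta-stimulated HEPG2 CAGA-GFP cells, 500 pg/mL final, 18 h at 37 degrees C in DMEM plus 1% FBS, normalized to unstimulated and DMSO-stimulated controls.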
# TDP1 cell noCPT: qHTS for Inhibitors of human tyrosyl-DNA phosphodiesterase 1 (TDP1): qHTS in cells in absence of CPT | actives 15% (n = 420,000) | DT40 Tdp1-/- hTDP1 cells, no CPT, ATP luminescence, 48 h | Potency, µM (doses to about 46.2 µM), without a hit: at the highest dose activity change, negative = growth inhibition, hits mostly inhibitors; note: potency is the fitted concentration of half-maximal effect; % is set by controls: 0 for no effect and ±100 for the full control effect; nearly all actives have a fitted effect of over 55% in size
#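 No-CPT arm: Tdp1-/-;hTDP1 DT40 cells (400/well) plus compounds, incubated ≥48 hr at 37 °C. Readout CellTiter-Glo luminescence.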
# TDP1 block: qHTS Assay for Inhibitors of Tyrosyl-DNA Phosphodiesterase (TDP1) | Tyrosyl-DNA phosphodiesterase 1 (Homo sapiens), Q9NUW8 | recombinant TDP1, AlphaScreen DNA substrate cleavage | Potency, µM (highest dose often 130 µM), inactives show top-dose activity change, negative = inhibition, usual class: inhibitors | actives 0.28% (n = 350,000) | AID 485290, 2010; note: potency is the fitted concentration of half-maximal effect; % is set by controls: 0 for no effect and ±100 for the full control effect; nearly all actives have a fitted effect of over 40% in size
# Target sequence (Q9NUW8 whole entry, looked up): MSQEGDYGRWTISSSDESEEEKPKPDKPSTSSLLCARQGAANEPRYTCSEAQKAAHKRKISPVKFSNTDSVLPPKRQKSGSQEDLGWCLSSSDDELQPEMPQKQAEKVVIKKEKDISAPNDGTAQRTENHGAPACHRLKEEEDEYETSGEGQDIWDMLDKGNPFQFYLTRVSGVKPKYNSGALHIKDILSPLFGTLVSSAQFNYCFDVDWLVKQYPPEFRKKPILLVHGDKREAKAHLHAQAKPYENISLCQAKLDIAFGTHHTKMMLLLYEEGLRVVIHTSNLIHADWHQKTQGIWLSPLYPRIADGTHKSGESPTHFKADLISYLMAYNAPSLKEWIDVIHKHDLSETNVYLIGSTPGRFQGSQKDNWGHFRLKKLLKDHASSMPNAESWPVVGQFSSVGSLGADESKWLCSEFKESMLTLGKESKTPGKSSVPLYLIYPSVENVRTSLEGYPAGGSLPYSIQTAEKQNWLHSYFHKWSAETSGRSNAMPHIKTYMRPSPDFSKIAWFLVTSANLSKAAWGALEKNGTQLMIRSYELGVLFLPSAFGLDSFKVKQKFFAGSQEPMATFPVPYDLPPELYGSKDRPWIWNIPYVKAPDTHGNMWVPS
#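 Tdp1 1 nM final; 15 min RT w/ cpd; substrate 15 nM, 5 min; beads 10 ug/ml, 10 min; AlphaScreen read. Neg ctrl: no enzyme.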
# DT40 TDP1 CPT: qHTS for Inhibitors of human tyrosyl-DNA phosphodiesterase 1 (TDP1): qHTS in cells in presence of CPT; chicken DT40 Tdp1-/-;hTDP1 cells + 20 nM CPT, ATP luminescence, 48 h; Potency, µM (doses to about 46.2 µM), inactives show at the highest dose activity change, negative = growth inhibition, usual class: inhibitors; actives 12% (n = 420,000); note: potency is the fitted concentration of half-maximal effect; % is set by controls: 0 for no effect and ±100 for the full control effect; nearly all actives have a fitted effect of over 55% in size
#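 Chicken DT40 Tdp1-/- cells complemented with human TDP1, 400 cells/well, exposed to compounds plus 20 nM camptothecin for at least 48 h at 37 C; viability read as ATP content by CellTiter-Glo luminescence.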
# TGFb CAGA inh: qHTS for Inhibitors of TGF-b: Confirmation of Cherry Picks; shares compounds with TGFb inhibitor; HepG2 CAGA-GFP TGF-b reporter, GFP fluorescence, 18 h; cells stimulated with TGF-beta, 500 pg/mL; Potency, µM (top dose mostly 46.1 µM), for inactives: at the highest dose activity, negative = inhibition, actives largely listed as inhibitors; actives 63% (n = 1,600); AID 720534, 2013; note: potency is the fitted concentration of half-maximal effect; % is set by controls: 0 for no effect and ±100 for the full control effect; nearly all actives have a fitted effect of over 65% in size
# HepG2 tox-2: qHTS for Inhibitors of TGF-b: Cytotox Counterscreen for Cherry Picks; HepG2 CAGA-GFP viability, ATP luminescence, 18 h; cells stimulated with TGF-beta, 500 pg/mL; Potency, µM (titrated, usually from 46.1 µM), for inactives: at the highest dose activity, negative = cytotoxicity, most hits filed as inhibitors; actives 27% (n = 1,600); shares compounds with TGFb inhibitor; note: potency is the fitted concentration of half-maximal effect; % is set by controls: 0 for no effect and ±100 for the full control effect; nearly all actives have a fitted effect of over 70% in size
# TGFb CCL64 inh: qHTS for Inhibitors of TGF-b: CCL64 Cells Orthogonal Assay for Cherry Picks. CCL64 CAGA-GFP reporter, TGF-b stimulated, GFP fluorescence, 18 h. actives 41% (n = 1,600). shares compounds with TGFb inhibitor. Potency, µM (titrated, usually from 46.1 µM), for inactives: at the top dose activity, negative = inhibition, hits mostly inhibitors; note: potency is the fitted concentration of half-maximal effect; nearly all actives have a fitted effect of over 65% in size
# TGFb COP inh: qHTS for Inhibitors of TGF-b: Hit Validation in HepG2 Cells using COP promoter. HepG2 COP-GFP TGF-b reporter, GFP fluorescence, 18 h; cells stimulated by added recombinant TGF-beta. actives 3% (n = 1,600). shares compounds with TGFb inhibitor. Potency, µM (series often up to 46.1 µM), inactives show top-dose activity, negative = inhibition, usual class: inhibitors. AID 720537, 2013; note: potency is the fitted concentration of half-maximal effect; nearly all actives have a fitted effect of over 70% in size
# * = called active by the depositor; ? = inconclusive; . = no result shown; [ ] = another dose, or the depositor's remark. Unless noted, calls come from the whole dose curve; as a rule, active = well fitted curve in the direction sought with a large enough effect; inconclusive = small, poorly fitted or top-dose-only effect, or another doubt; inactive = no such curve, though single readings can be large; an effect the other way counts as inactive or inconclusive.
SMILES,HepG2 tox-1,IL1B secr inh,TGFb inhibitor,TDP1 cell noCPT,TDP1 block,DT40 TDP1 CPT,TGFb CAGA inh,HepG2 tox-2,TGFb CCL64 inh,TGFb COP inh
COC(=O)N1CCC[C@@]2(CCN(C(=O)Nc3ccc(OC)cc3)C2)C1,.,.,.,12%,.,11%,.,.,.,.
CC1(c2nnnn2-c2ccc3c(c2)OCCO3)CCC(=O)N1CCOc1ccccc1 (centres undefined),.,23,.,-30%,.,6%,.,.,.,.
O=C(NCc1ccc2c(c1)OCO2)c1nc(S(=O)(=O)Cc2ccccc2)ncc1Cl,-144%,-104*,10µM*,4.1µM*,6%,2.6µM*,2.3µM*,3.7µM*,2.6µM*,23µM*
CCN(CC)C(=O)[C@H]1C[C@H](CC(=O)NC/C=C(\C)CCC=C(C)C)C(=O)N2CCc3c([nH]c4cc(CCC(=O)N(C)C)ccc34)[C@]12C,-23%,?,13µM*,15µM*,6%[56.1 µM],16µM*,23µM*,?,?,55%
COc1ccccc1NC(C)=O,34%,31,6%,-2%,0%,-1%,.,.,.,.
Clc1ccc(CSc2nnc(-c3ccccn3)n2Cc2cccs2)cc1Cl,-8%,0,8.9µM*,18µM*,.,?,15µM*,?,?,42%
CCc1nc(SCC(N)=O)c2c(=O)n(C)c(=O)n(C)c2n1,-5%,-1,0%,-4%,3%,1%,.,.,.,.
CCOc1ccc(NC(=O)CSc2ncc(-c3ccc(F)cc3)n2Cc2ccco2)cc1,-25%,?,16µM*,?,.,?,26µM*,?,?,39%
O=c1ccc(S(=O)(=O)N2CCCC2)cn1Cc1ccc(F)cc1,-5%,-9,-8%,-1%,2%,-2%,.,.,.,.
Cc1ccc(S(=O)(=O)N(Cc2cc3ccc(C)cc3[nH]c2=O)c2ccccc2)cc1,8%,17,?,?,.,?,.,.,.,.
CCCCCCC1=Cc2cc(OC)c(OC)cc2C(C2(C(=O)OCC)CCCC2=O)O1 (centres undefined),.,.,.,.,-1%[21 µM],.,.,.,.,.
CCCS(=O)(=O)c1ccc(COC(=O)c2ccc(NC(C)=O)cc2)cc1,0%,-23,?,-20%,3%,?,1%,7%,2%,-14%
Cc1ccccc1C(=O)N1CCN(c2ccc(NC(=O)CSc3ccc(Cl)cc3)cc2)CC1,-4%,-72*,4.5µM*,10µM*,5%,16µM*,4.1µM*,?,?,14%
Cc1ccc(-c2cc(-c3ccc(F)cc3)c(C#N)c(N)n2)o1,-14%,1,1%,?,0%,?,.,.,.,.
C=C1CCC2C(C)(C)[C@H](O)CC[C@@]2(C)[C@@H]1COc1cc(=O)oc2ccccc12 (some centres undefined),-87%,-13,?,?,1%,?,.,.,.,.
COc1ccc(-c2cc(-c3c(O)c(OC)c4occc4c3OC)[nH]n2)cc1OC,-29%,-63*,7.9µM*,21µM*,8%,?,?,?,?,61%
COc1cccc(CN2CCCC(c3nc(-c4ccncc4)ncc3-c3ccccc3C)C2)c1O (centres undefined),.,.,.,-32%,.,?,.,.,.,.
C/C(=N\NC(=O)CCCNc1ccccc1)c1ccncc1,-6%,0,-12%,-21%,7%,2%,.,.,.,.
O=C(c1ccco1)N1CCN(C(=O)C2CCCc3c2[nH]c2ccc(Cl)cc32)CC1 (centres undefined),-34%,-7,1µM*,-23%,1%,-24%,?,?,?,10%
CNC(=S)N/N=C/C1=CCC2CC1C2(C)C (centres undefined),-14%,33,1.1µM*,?,-3%,7.3µM*,?,-8%,?,-10%
COc1cccc(/C=N/NC(=O)c2ccc3nc[nH]c3c2)c1O,-24%,115,6%,-30%,.,?,.,.,.,.
CC1(C)CC(=O)C=C(NC2=CC3OC(c4ccccc4)OCC3OC2=O)C1 (centres undefined),-38%,-25,8.9µM*,6.5µM*,0%,5.8µM*,23µM*,16µM*,6.5µM*,24%
Cc1ccccc1NC(=O)c1nc(SCc2ccccc2F)ncc1Cl,-2%,.,5%,-29%,.,?,.,.,.,.
O=C(c1ccc(-c2ccc([N+](=O)[O-])cc2)o1)N1CCCCC1,-4%,0,-19%,-19%,7%,?,.,.,.,.
COc1ccc(CNC(=O)c2c(C)oc3c2C(=O)c2ccccc2C3=O)cc1,0.89µM*,37,1µM*,10µM*,4%,8.2µM*,0.65µM*,1µM*,5.2µM*,2.1µM*
O=C(Nc1ccccc1)Nc1ncc([N+](=O)[O-])s1,-23%,-87*,3.2µM*,4.6µM*,8%,6.5µM*,13µM*,?,18µM*,87%
